# Laboratory results published in PubChem BioAssay AID1347418 (Sanford-Burnham Center for Chemical Genomics, 2020).
# Out of some 1,300 compounds screened, about 750 (58%) were called active. Some of the results follow. A number with no mark means an inactive call.
# Target: Sulfhydryl oxidase 1 (Homo sapiens) (UniProt O00391)
# Test: inhibition of human sulfhydryl oxidase QSOX1 – biochemical, ROS-Glo H2O2 luminescence, HTS, primary screen (AID 1347418)
# Conditions: recombinant QSOX1, ROS-Glo H2O2 luminescence; at 12.5 µM; stronger effect = higher value; active = any value above zero
# Sulfhydryl oxidase 1 (Homo sapiens), sequence (O00391 whole entry, looked up): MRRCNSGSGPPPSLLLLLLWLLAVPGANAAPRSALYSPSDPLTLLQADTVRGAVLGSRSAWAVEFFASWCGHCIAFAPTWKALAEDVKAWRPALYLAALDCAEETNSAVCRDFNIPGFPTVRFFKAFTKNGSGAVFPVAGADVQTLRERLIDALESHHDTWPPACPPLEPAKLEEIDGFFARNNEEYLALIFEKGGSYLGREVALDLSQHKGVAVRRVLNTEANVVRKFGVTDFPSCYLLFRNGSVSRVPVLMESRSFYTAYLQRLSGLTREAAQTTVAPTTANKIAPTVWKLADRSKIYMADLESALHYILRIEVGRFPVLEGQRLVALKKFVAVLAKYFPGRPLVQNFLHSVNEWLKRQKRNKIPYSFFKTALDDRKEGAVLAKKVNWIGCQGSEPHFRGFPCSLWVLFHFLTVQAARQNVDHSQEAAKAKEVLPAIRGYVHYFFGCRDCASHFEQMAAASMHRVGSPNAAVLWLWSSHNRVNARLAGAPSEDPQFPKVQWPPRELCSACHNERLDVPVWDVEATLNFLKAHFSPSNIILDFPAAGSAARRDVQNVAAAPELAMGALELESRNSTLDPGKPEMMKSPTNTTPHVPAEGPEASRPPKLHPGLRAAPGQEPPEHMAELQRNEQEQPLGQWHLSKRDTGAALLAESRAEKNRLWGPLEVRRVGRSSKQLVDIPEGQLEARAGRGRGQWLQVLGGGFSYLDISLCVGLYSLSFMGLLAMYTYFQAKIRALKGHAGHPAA
row,Compound,inhibition
1,COc1ccccc1OCC(O)CN1CCN(CC(=O)Nc2c(C)cccc2C)CC1 (configuration not stated),3.9% (active)
2,CCN(CC)C(=S)SSC(=S)N(CC)CC,14.5% (active)
3,Cc1cnc(C(=O)NCCc2ccc(S(=O)(=O)NC(=O)NC3CCCCC3)cc2)cn1,5.4% (active)
4,CCNC(=O)[C@H]1O[C@@H](n2cnc3c(N)nc(NCCc4ccc(CCC(=O)O)cc4)nc32)C(O)[C@H]1O (some centres not stated),1.5% (active)
5,C[C@H](CS)C(=O)N1CCC[C@H]1C(=O)O,0.1% (active)
6,CC(=O)c1ccc(S(=O)(=O)NC(=O)NC2CCCCC2)cc1,-5.7%
7,CSc1ccc(C(=O)c2[nH]c(=O)[nH]c2C)cc1,-1.7%
8,c1ccc2nc(C3=NCCN3)ccc2c1,0.1% (active)
9,CN[C@H](CC(=O)O)C(=O)O,2.3% (active)
10,COc1cc(N)c(Cl)cc1C(=O)OCCN1CCCCC1,0.5% (active)
11,CNCCCN1c2ccccc2CCc2ccccc21,5.2% (active)
12,Cc1cc(NC(=O)Nc2ccc3c(ccn3C)c2)sn1,4% (active)
13,CC(=O)NCCc1c[nH]c2ccc(O)cc12,27.5% (active)
14,Cc1nc2sccn2c(=O)c1CCN1CCC(=C(c2ccccc2)c2ccc(F)cc2)CC1,1.2% (active)
15,CCn1cc(C(=O)O)c(=O)c2ccc(C)nc21,-5.8%
16,CC(C)ON([C@@H](C(=O)NO)C(C)C)S(=O)(=O)c1ccc(-c2ccccc2)cc1,8.9% (active)
17,O=C(O)/C(=C/c1c(C(=O)O)[nH]c2cc(Cl)cc(Cl)c12)c1ccccc1,3.9% (active)
18,C[C@H](O)C(=O)C1=Nc2c(nc(N)[nH]c2=O)NC1,0.2% (active)
19,CC(C)(C)NCC(O)c1ccc(O)c(CO)c1 (configuration not stated),5.3% (active)
20,c1ccc(-c2ccccn2)nc1,7.3% (active)
21,CCCCCCC(=O)OC1CC(C)(C)NC(C)(C)C1,1.1% (active)
22,CC(=O)[C@H]1CC[C@H]2[C@@H]3CCC4=CC(=O)CC[C@]4(C)[C@H]3CC[C@]12C,-0.5%
23,O=C(O)CCCCCCCC(=O)O,-1.7%

row,Compound,inhibition
1,CC(C)C[C@H]1C(=O)N2CCC[C@H]2[C@]2(O)O[C@](NC(=O)[C@@H]3C=C4c5cccc6[nH]c(Br)c(c56)C[C@H]4N(C)C3)(C(C)C)C(=O)N12,4% (active)
2,Cn1c(=O)c2[nH]c(C3CCCC3)nc2n(C)c1=O,3.9% (active)
3,CN1Cc2sccc2C(c2ccc(O)c(O)c2)C1 (configuration not stated),23.4% (active)
4,CCO/C([O-])=N/c1c[n+](N2CCOCC2)no1,-1.5%
5,O=C(N[C@@H](Cc1ccccc1)C(=O)CCl)OCc1ccccc1,-6.4%
6,CC(C)(Oc1ccc(CCNC(=O)c2ccc(Cl)cc2)cc1)C(=O)O,-3.3%
7,O=c1onc2n1-c1cc(Br)ccc1OC2,-0.8%
8,NC1C=CC=C(C(=O)O)C1 (configuration not stated),-2.2%
9,COc1cc(/C=C(\C#N)C(=O)Nc2nnc(C(F)(F)F)s2)ccc1OCc1ccc(C(F)(F)F)cc1C(F)(F)F,0.8% (active)
10,NC(N)=NC(N)=Nc1ccccc1,-4.7%
11,CCCCC1C(=O)N(c2ccccc2)N(c2ccccc2)C1=O,-5.9%
12,CNC(=O)[C@H]1O[C@@H](n2cnc3c(NCc4cccc(I)c4)ncnc32)C(O)[C@H]1O (some centres not stated),-1.8%
13,Oc1ccc2ccccc2c1SSc1c(O)ccc2ccccc12,34.9% (active)
14,NC/C=C\C(=O)O,-0.4%
15,CC(=O)Oc1cc(C(C)C)c(OCCN(C)C)cc1C,0.4% (active)
16,C=CCc1cccc(/C=N/NC(=O)CN2CCN(Cc3ccccc3)CC2)c1O,-3.2%
17,N=C(N)c1ccc(N)cc1,5.7% (active)
18,C(=C\c1ccccc1)/CN1CCN(C(c2ccccc2)c2ccccc2)CC1,4.9% (active)
19,CNCCCC12CCC(c3ccccc31)c1ccccc12,-2.7%
20,N#C/C(=C\c1ccc(O)c(O)c1)C(=O)c1ccc(O)c(O)c1,17.4% (active)
21,CCCCNc1c(C(=O)OCC)c(C)nc2c1cnn2CC,3.5% (active)
22,COC(=O)Nc1nc2ccc(C(=O)c3cccs3)cc2[nH]1,-0.8%
23,NOCC(=O)O,-7.4%

row,Compound,inhibition
1,CC(=O)N[C@@H](Cc1c[nH]c2ccccc12)C(=O)OCc1cc(C(F)(F)F)cc(C(F)(F)F)c1,2% (active)
2,CC(=O)N[C@H](C(=O)O)C(C)(C)SN=O,-3.3%
3,CC[C@@H](CO)Nc1nc(NCc2ccccc2)c2ncn(C(C)C)c2n1,6.3% (active)
4,NC(N)=Nc1nc(CSCC/C(N)=N/S(N)(=O)=O)cs1,0.1% (active)
5,O=C(c1ccc(OCCN2CCCCC2)cc1)c1c(-c2ccc(O)cc2)sc2cc(O)ccc12,20.1% (active)
6,Cn1c(=O)c2[nH]cnc2n(C)c1=O,2.2% (active)
7,Cc1nc2sccn2c(=O)c1CCN1CCC(=C(c2ccc(F)cc2)c2ccc(F)cc2)CC1,1.1% (active)
8,COC(=O)C1=C(C)NC(C)=C(C(=O)OCCN(C)Cc2ccccc2)C1c1cccc([N+](=O)[O-])c1 (configuration not stated),-1.6%
9,NC(=NCc1ccccc1)NC(=O)c1nc(Cl)c(N)nc1N,4.4% (active)
10,NC1CONC1=O (configuration not stated),-3.5%
11,N#CC(=C(\N)Sc1ccccc1N)/C(C#N)=C(/N)Sc1ccccc1N,44.1% (active)
12,CCCCC/C=C\CC(O)/C=C/c1cccc(CC(O)CCCCO)n1 (configuration not stated),-0.7%
13,COc1cc2c(CCNC(C)=O)c[nH]c2cc1O,45.2% (active)
14,CCN1CCC[C@H]1CNC(=O)c1c(O)c(Cl)cc(Cl)c1OC,2.3% (active)
15,CSc1ccc2c(c1)C(N1CCN(C)CC1)Cc1ccccc1S2 (configuration not stated),-0.9%
16,Fc1ccc(CN(C2=NCCN2)c2c(Cl)cccc2Cl)cc1,1.1% (active)
17,CSC(=N)N,-7.4%
18,NC(N)=NCCC[C@H](N)C(=O)O,6% (active)
19,CCCCCC[C@@H]([C@@H](C)O)n1cnc2c(N)ncnc21,-0.9%
20,NC(=O)C1=C[N+](=C2OC(COP(=O)(O)OP(=O)([O-])OC[C@H]3O[C@@H](n4cnc5c(N)ncnc54)C(OP(=O)(O)O)[C@H]3O)C(O)C2O)C=CC1 (some centres not stated),-0.9%
21,NC(=S)c1ccc[n+]([C@@H]2O[C@@H](COP(=O)([O-])OP(=O)(O)OC[C@H]3O[C@@H](n4cnc5c(N)ncnc54)C(OP(=O)(O)O)[C@H]3O)C(O)C2O)c1 (some centres not stated),3.1% (active)
22,Clc1ccccc1C(c1ccccc1)(c1ccccc1)n1ccnc1,10.5% (active)
23,Nc1ccc(CCNc2ncnc3c2ncn3C2OC(CO)C(O)C2O)cc1 (configuration not stated),4% (active)

row,Compound,inhibition
1,Cc1cc(C(C)(C)C)c(O)c(C)c1CC1=NCCN1,-1.4%
2,Nc1nc(O)c2nc(Br)n(C3OC4COP(=O)(O)O[C@@H]4C3O)c2n1 (some centres not stated),-4.7%
3,CCCCCCCC/C=C\CCCCCCCC(=O)NCCc1ccc(O)c(O)c1,-7.8%
4,CN(C)CCC=C1c2ccccc2C=Cc2ccccc21,1% (active)
5,CCN(CC)CCCCCCCCOC(=O)c1cc(OC)c(OC)c(OC)c1,6.2% (active)
6,NCCNS(=O)(=O)c1cccc2c(Cl)cccc12,0.1% (active)
7,CC(C)(C=O)Cc1cc(C(C)(C)C)c(O)c(C(C)(C)C)c1,-0.1%
8,Clc1ccc(N2CCN(Cc3c[nH]c4ncccc34)CC2)cc1,24.1% (active)
9,CN1C[C@H](C(=O)N[C@]2(C)O[C@@]3(O)[C@@H]4CCCN4C(=O)[C@H](Cc4ccccc4)N3C2=O)C[C@@H]2c3cccc4[nH]cc(c34)C[C@H]21,10% (active)
10,NCCCCCC(=O)O,5% (active)
11,CCOC(=O)C1=C[C@]2(CC)CCCN3CCc4c(n1c1ccccc41)[C@@H]32,0.9% (active)
12,CC(=O)OCC1=C(C(=O)O)N2C(=O)[C@@H](NC(=O)Cc3cccs3)[C@H]2SC1,1% (active)
13,Cn1ccnc1,-4.4%
14,CC(C)NC[C@H](O)c1ccc(O)c(O)c1,1.4% (active)
15,c1cc(CN2CCCCC2)cc(OCCCNc2nc3ccccc3s2)c1,3.8% (active)
16,CCC(=O)c1ccc2c(c1)N(CCCN(C)C)c1ccccc1S2,20.9% (active)
17,O=c1n(CCCN2CCN(c3cccc(Cl)c3)CC2)nc2ccccn12,8.6% (active)
18,O=Nc1c(-c2c(O)[nH]c3cc(Br)ccc23)[nH]c2ccccc12,27.6% (active)
19,O=C1NCN(c2ccccc2)C12CCN(CCCC(c1ccc(F)cc1)c1ccc(F)cc1)CC2,-2.5%
20,CNC(=O)[C@H]1O[C@@H](n2cnc3c(NCc4ccc(N)cc4)ncnc32)C(O)[C@H]1O (some centres not stated),6% (active)
21,CC#C[C@]1(O)CC[C@H]2[C@@H]3CCC4=CC(=O)CCC4=C3[C@@H](c3ccc(N(C)C)cc3)C[C@@]21C,29.9% (active)
22,COC(=O)C(N)Cc1ccc(Cl)cc1 (configuration not stated),9.7% (active)
23,CCCCCCCC/C=C\CCCCCCCC(=O)NCCO,6.9% (active)

row,Compound,inhibition
1,Nc1nc(Nc2ccccc2)nc2c1ncn2[C@@H]1O[C@H](CO)[C@H](O)C1O (some centres not stated),-2.6%
2,CC(C)(C)c1ccc(S(=O)(=O)/C=C/C#N)cc1,1.2% (active)
3,COC(=O)[C@@H]1[C@H]2C[C@H]3c4[nH]c5ccccc5c4CCN3C[C@@H]2CC[C@@H]1O,1.4% (active)
4,CCN(CC)CC(=O)Nc1c(C)cccc1C,-1.3%
5,Cn1c(=O)c2c(nc(/C=C/c3cccc(Cl)c3)n2C)n(C)c1=O,11.3% (active)
6,C=C[C@H]1CN2CC[C@@H]1C[C@H]2[C@@H](O)c1ccnc2ccc(OC)cc12,-3%
7,C=Cc1c(C)c2cc3[nH]c(cc4nc(cc5nc(cc1[nH]2)C(C)=C5CCC(=O)O)C(CCC(=O)O)=C4C)c(C)c3C=C,-1.1%
8,Oc1ccccc1O,5.6% (active)
9,CC1(C)C(=O)N(CCN2CCC(C(=O)c3ccc(F)cc3)CC2)c2ccccc21,-1.4%
10,c1ccc2c(c1)CCCC2C1=NCCN1 (configuration not stated),-3.7%
11,COC(=O)[C@H]1[C@H]2C[C@H]3c4[nH]c5ccccc5c4CCN3C[C@H]2CC[C@@H]1O,6.1% (active)
12,C[C@]12C=CC(=O)C=C1CC[C@@H]1C2=CC[C@]2(C)[C@@H](C(=O)CN3CCN(c4cc(N5CCCC5)nc(N5CCCC5)n4)CC3)CC[C@@H]12,-5.3%
13,NC(N)=NCc1cccc(I)c1,3.9% (active)
14,Nc1ccc(S(=O)(=O)Nc2ccnn2-c2ccccc2)cc1,-1.7%
15,CC1CCN=C(N)S1 (configuration not stated),-1.8%
16,Nc1ccc2c3c(cccc13)C(=O)NC2=O,7.4% (active)
17,Cc1c(OCC(F)(F)F)ccnc1CS(=O)c1nc2ccccc2[nH]1 (configuration not stated),-0.2%
18,C[C@H](Cc1ccccc1)Nc1ncnc2c1ncn2[C@@H]1O[C@H](CO)[C@H](O)C1O (some centres not stated),1.4% (active)
19,CN1C2CC(OC(=O)[C@H](CO)c3ccccc3)CC1C1OC12 (some centres not stated),-3.1%
20,CC(C)(C)NCC(O)COc1nsnc1N1CCOCC1 (configuration not stated),3.3% (active)
